The record followed here is PubChem BioAssay (Tox21).

Molecules are shown by their SMILES. “And” between values parts separate entries of the source, which are not always exact repeats. Equal values may be shown once. Unmarked numbers belong to inactive results. Inconclusive results are not listed. The source made the active and inactive calls. Unless noted, calls come from the whole dose curve; as a rule, active = well fitted curve in the direction sought with a large enough effect in the repeat runs; inconclusive = weak or mixed curves; inactive = no such curve, though single readings can be large; an effect the other way counts as inactive or inconclusive.

Assay [1] can be described thus: qHTS assay to identify small molecule agonists of the estrogen related receptor (ERR) signaling pathway from Tox21 library (AID 1224849; calls by dose curve; note: nearly all actives have a fitted effect of over 15% in size). The note with it: ERR reporter cell line, ONE-Glo luciferase, 18 h. An outline of the steps:
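ERR reporter cell line (NTP) seeded, rested 6 h at 37 C/5% CO2, then pinned with Tox21 compounds in DMSO. After 18 h at 37 C, ONE-Glo luciferase luminescence was read following 30 min at room temperature.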

The nature of assay [2]: qHTS assay to identify small molecule agonists of the hypoxia (HIF-1) signaling pathway - cell viability counter screen (AID 1224844; calls by dose curve; note: nearly all actives have a fitted effect of over 50% in size). The note with it: HRE-bla ME-180 viability, CellTiter-Glo luminescence, 17 h; series mostly up to 76.8 µM. An outline of the steps: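 HRE-bla ME-180 cells in medium with 0.5% dialyzed FBS were preincubated 5 hrs at 37C, exposed to compounds for 17 hrs, then viability was read as CellTiter-Glo luminescence after 30 min at room temperature, in the reporter wells.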

Assay [3] in a line: qHTS assay to identify small molecule agonists of H2AX (AID 1224845; active = well fitted activation curve with a large enough effect in the signal ratio in the repeat runs, not every such curve was filed as active; the % refers to the signal ratio). The note with it: CHO-K1 phospho-H2AX Ser139 HTRF, 3 h; series mostly up to 154 µM. The essentials:
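Phospho-H2AX Ser139 measured by HTRF (ex 320 nm; em 665 and 620 nm) after 24 hr antibody incubation. Compounds, 15 concentrations, 0.76% DMSO, were applied to CHO-K1 cells for 3hr at 37C before lysis.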

Assay [4] is described as follows: qHTS assay to identify small molecule agonists of the hypoxia (HIF-1) signaling pathway (AID 1224846; active = well fitted activation curve with a large enough effect in the signal ratio in the repeat runs, not every such curve was filed as active; the % refers to the signal ratio). The note with it: HRE-bla ME-180 cells, beta-lactamase ratio, 17 h; series mostly up to 76.8 µM. An outline of the steps: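 HRE-bla ME-180 cells (beta-lactamase reporter under hypoxia response element) were plated at 2,000 cells/well in medium with 0.5% dialyzed FBS, rested 5 hrs, then given compounds in DMSO for 17 hrs at 37C, 5% CO2. Reporter induction was read with CCF4-AM FRET substrate.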

Assay [5] is described as follows: qHTS assay to identify small molecule agonists of H2AX - cell viability counter screen (AID 1224847; calls by dose curve; note: nearly all actives have a fitted effect of over 30% in size; note: potency is the fitted concentration of half-maximal effect; for activity change, negative = cytotoxicity: top concentration of the series differs between compounds). The note with it: CHO-K1 viability, CellTiter-Glo luminescence, 3 h; series mostly up to 154 µM. An outline of the steps:
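We seed wild-type CHO-K1 cells overnight, treat them for 3 hr at 37C with compounds in 15-concentration series, and quantify remaining viability by CellTiter-Glo luminescence.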

A short description of assay [6]: qHTS assay to identify small molecule antagonists of the estrogen related receptor (ERR) signaling pathway from Tox21 library (AID 1224848). Note: nearly all actives have a fitted effect of over 50% in size. The note with it: ERR reporter cell line, luciferase antagonist mode, 18 h; series mostly up to 92.4 µM. The essentials: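 Reading was by luminescence 30 min after ONE-Glo addition. Before that, ERR cells at 2,000 per well had rested 6 h at 37 C/5% CO2 and then received pin-tooled compounds in DMSO for 18 h at 37 C.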

Assay [7] is described as follows: qHTS RealTime-Glo MT Cell Viability Assay in HEK293 cells - 32 hour (AID 1224868). For activity change, negative = cytotoxic: top concentration of the series differs between compounds. Note: nearly all actives have a fitted effect of over 50% in size. Note: potency is the fitted concentration of half-maximal effect. The note with it: RealTime-Glo luminescence; series mostly up to 76.8 µM. The essentials:
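HEK293 cells were seeded at 600 cells/well together with NanoLuc luciferase and cell-permeant prosubstrate, preincubated 5 h at 37 C/5% CO2, then given compound in DMSO by pintool. Luminescence from viable-cell prosubstrate reduction was read repeatedly over 40 h.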

The nature of assay [8]: qHTS RealTime-Glo MT Cell Viability Assay in HepG2 cells - 24 hour (AID 1224867). Note: nearly all actives have a fitted effect of over 50% in size. The note with it: RealTime-Glo luminescence; series mostly up to 76.8 µM. The essentials:
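HepG2 cells were seeded at 600 cells/well together with NanoLuc luciferase and a cell-permeant prosubstrate, preincubated 5 h at 37 C/5% CO2, then pin-dosed with compounds in DMSO. Nonlytic luminescence from viable cells was read at each time point.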

Assay [9] is described as follows: A CellTox Green Cytotoxicity Assay to monitor cytotoxicity in HEK293 cells - 0 hour (AID 1224869). Note: nearly all actives have a fitted effect of over 50% in size. Note: potency is the fitted concentration of half-maximal effect. The note with it: CellTox Green fluorescence; series mostly up to 76.8 µM. An outline of the steps: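 HEK293 cells premixed with CellTox Green dye were seeded at 600 cells/well and left 5 h at 37 C/5% CO2 before pin transfer of 23 nL compound in DMSO. Fluorescence from dye bound to dead-cell DNA was read during 40 h treatment.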

Assay [10] is described as follows: qHTS RealTime-Glo MT Cell Viability Assay in HepG2 cells - 40 hour (AID 1224870). Note: nearly all actives have a fitted effect of over 50% in size. Note: potency is the fitted concentration of half-maximal effect. The note with it: RealTime-Glo luminescence; series mostly up to 76.8 µM. An outline of the steps:
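Real-time viability: cells seeded at 600 per well together with NanoLuc and cell-permeant prosubstrate, compounds added after 5 h incubation. Luminescence tracked at 0, 8, 16, 24, 32 and 40 h of exposure.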
% is set by controls: 0 for no effect and ±100 for the full control effect.

With `CC(C)Cn1cnc2c(N)nc3ccccc3c21`, the activity change, positive = activation in assay [1] (at 19 µM (top of the series)) was -11.2%.
For the compound `CCCCCCCC/C=C\CCCCCCCCN`, the Potency entry in assay [2], in assay [3], in assay [4], in assay [5] and in assay [6] was “inactive” each time. Further, the activity change, positive = activation in [1] (at 42.5 µM (top of the series)) is -2.95%. Besides, the Potency in assay [7] was 23.9 µM (active).
On to `CC1=CCC(=C(C)C)CC1`, for which the Potency result in [2], in assay [3], in assay [4], in assay [5], in assay [8] and in assay [7] was “inactive” throughout. Further, the Potency entry in assay [9] and in [10] was “inactive” in each case.
In the case of `CC(C)(C)CC(C)(C)c1ccc(Nc2ccc(C(C)(C)CC(C)(C)C)cc2)cc1`, the activity change, negative = cytotoxicity is 0.53% [at 6.97 µM] in [2], 0.45% [at 14 µM] in [5] and 0.0274% [at 6.97 µM] in [8]. Further, in assay [3], the activation (H2AX phosphorylation) was 0.788% [at 14 µM]. Moreover, in [4], the activation is 3.2% [at 7.01 µM]. Also, the activity change, negative = cytotoxic is 9.22% [at 6.97 µM] in assay [7] and -1.04% [at 6.97 µM] in assay [10]. Further, the cytotoxicity in assay [9] is 3.78% [at 6.97 µM].
For the compound `OC1CCCc2ccccc21` (stereo not drawn), the Potency result in assay [2], in assay [3], in assay [4], in assay [5], in assay [8] and in assay [7] was “inactive” in each case. Moreover, the Potency entry in [9] and in assay [10] was “inactive” each time.
As for `O=[N+]([O-])c1cccc(C(F)(F)F)c1`, the Potency entry in assay [2], in assay [3], in assay [4], in assay [5], in assay [8] and in assay [7] was “inactive” each time. Also, the Potency entry in [9] is “inactive”.
Take `CC(C)CCCCCOC(=O)CCS`: the Potency result in assay [2], in [3], in assay [4], in assay [5], in [6] and in assay [8] was “inactive” each time. Besides, the Potency result in assay [9] and in [10] was “inactive” throughout. In assay [1] (at 92.4 µM (top of the series)), the activity change, positive = activation was 3.69%.
For the compound `CCN(CCN)c1cccc(C)c1`, the Potency entry in assay [2], in [3], in assay [4], in assay [5], in assay [8] and in assay [7] was “inactive” in each case. In addition, the Potency result in assay [9] is “inactive”. Also, the activity change, positive = activation in [1] (at 92.4 µM (top of the series)) is -29% and -22.9%.
As to `COc1ccc(-c2coc3cc(O)ccc3c2=O)cc1`, the Potency result in assay [2], in assay [3], in assay [4], in assay [5], in assay [8] and in assay [7] was “inactive” throughout.
For `NC(=O)c1cccc([N+](=O)[O-])c1`, the Potency entry in assay [2], in [3], in assay [4], in [5], in [8] and in assay [7] was “inactive” in each case. Besides, the Potency result in assay [9] and in assay [10] was “inactive” throughout.
As to `CCCC(=O)OCCc1ccccc1`, the Potency result in assay [2], in assay [3], in [4], in [5], in [8] and in assay [7] was “inactive” each time. In addition, the Potency in assay [9] was 43.6 µM (active).
Consider `CCC(C)[O-].CCC(C)[O-].CCOC(=O)/C=C(/C)[O-].[Al+3]`, for which the Potency entry in [2], in assay [3], in assay [4], in assay [5], in assay [8] and in [7] was “inactive” throughout. In addition, the Potency entry in assay [9] and in assay [10] was “inactive” in each case.
Take `COc1cccc(OC)c1C(=O)O`: the Potency result in [2], in assay [3], in assay [4], in assay [5], in assay [8] and in assay [7] was “inactive” throughout.
Take `CCCCOC(=O)CO`: the Potency entry in assay [2], in assay [3], in [4], in assay [5], in assay [8] and in assay [7] was “inactive” throughout. Moreover, the Potency entry in assay [9] and in assay [10] was “inactive” in each case.
Regarding `COC(=O)c1ccccc1C`, the Potency result in assay [2], in assay [3], in assay [4], in assay [5], in [6] and in assay [8] was “inactive” in each case. In addition, the Potency result in assay [9] and in [10] was “inactive” in each case. Further, the activity change, positive = activation in [1] (at 92.4 µM (top of the series)) is 3.57%.
Consider `C[C@H]1NCc2cc(-c3ccc4c(=O)c(C(=O)O)cn(C5CC5)c4c3OC(F)F)ccc21`, for which the activity change, negative = cytotoxicity in assay [2] was 6.72% [at 15.8 µM]; in assay [5], 0.563% [at 31.6 µM]; in [8], -15.8% [at 15.8 µM]. Further, in assay [3], the activation (H2AX phosphorylation) was 4.25% [at 31.6 µM]. Moreover, in assay [4], the activation was 0.068% [at 15.8 µM]. Also, the activity change, negative = cytotoxic in assay [7] is -6.15% [at 15.8 µM]; in assay [10], -10.9% [at 15.8 µM]. In addition, the cytotoxicity in [9] is 0.0457% [at 15.8 µM].
Regarding `O=C(Oc1ccccc1)Oc1ccccc1`, the Potency entry in assay [2], in assay [3], in assay [4], in assay [5], in [6] and in assay [7] was “inactive” in each case. Besides, the Potency entry in [9] is “inactive”. The activity change, positive = activation in [1] (at 92.4 µM (top of the series)) was -11.4%. Also, the Potency in assay [10] is 34.5 µM (active).
As to `COc1ccc(NC(=O)CC(C)=O)cc1`, the Potency result in [2], in assay [3], in assay [4], in assay [5], in assay [8] and in [7] was “inactive” each time. Also, the Potency entry in [9] and in assay [10] was “inactive” in each case.
With `CCC(CC)C(C)CCOC(C)=O` (stereo not drawn), the Potency result in assay [2], in assay [3], in assay [4], in [5], in assay [8] and in [7] was “inactive” in each case. For the same compound, the Potency entry in [9] and in assay [10] was “inactive” in each case.
Turning to `CC[C@H](C)COC(=O)/C=C/c1ccc(N=Cc2ccc(OC)cc2)cc1`, the Potency entry in assay [2], in [3], in [4], in assay [8] and in [9] was “inactive” in each case. Moreover, the Potency in assay [5] is 89.7 µM (active); in assay [7], 21.8 µM (active).
As to `c1ccsc1`, the Potency result in assay [2], in [3], in [4], in [5], in assay [8] and in [7] was “inactive” in each case. Moreover, the Potency result in [9] was “inactive”.
As to `O=C(O)c1ccc2cc(C(=O)O)ccc2c1`, the Potency entry in assay [2], in [3], in [4], in assay [5], in assay [8] and in assay [7] was “inactive” in each case. The Potency entry in assay [9] and in assay [10] was “inactive” each time.
Take `CC(C)(C)NSc1nc2ccccc2s1`: the Potency entry in assay [2], in assay [3], in assay [4], in assay [5], in assay [8] and in [7] was “inactive” each time. The Potency entry in assay [9] and in [10] was “inactive” each time.
On to `CC[N+](CC)(CC)CCOC(=O)C(C1CCCC1)C1CCCC1`, for which the Potency entry in assay [2], in assay [3], in assay [4], in assay [5], in [8] and in [10] was “inactive” in each case. For the same compound, the activity change, positive = activation in assay [1] (at 42.5 µM (top of the series)) is -21.2%.
